# Reference: PubChem BioAssay (Tox21)
# Results filed as inconclusive are left out. Unmarked numbers belong to inactive results. Active and inactive are the calls of the source. Calls follow the shape of the dose curve; as a rule, active = well fitted inhibition curve with a large enough effect in the signal ratio in the repeat runs (not every such curve was filed as active); inconclusive = weak or mixed curves, or effect the other way; inactive = no such curve, though single readings can be large or run the other way; the % refers to the signal ratio.
# Molecular target: Vitamin D3 receptor (Homo sapiens) (UniProt P11473)
# Test: qHTS assay to identify small molecule antagonists of the vitamin D receptor (VDR) signaling pathway (AID 743223)
# Conditions: VDR-UAS-bla HEK293T, beta-lactamase FRET ratio, 16 h; series mostly up to 61 µM
# Excerpt: U.S. Tox21 Program National Center for Advancing Translational Sciences [NCATS] NIH Chemical Genomics Center [NCGC] U.S. Environmental Protection Agency [EPA] National Institutes of Environmental Health Sciences [NIEHS] National Toxicology Program [NTP] U.S. Food and Drug Administration [FDA] Tox21 Assay Overview: The vitamin D receptor (VDR), a member of nuclear hormone receptor superfamily, plays a critical role in calcium homeostasis and bone metabolism. It is also involved in cell differentiation and growth, and thrombogenicity.
# Tox21 Assay Protocol Summary: VDR-bla cells were dispensed at 2,000 cells/5 uL of assay medium per well into black wall/clear-bottom 1536-well plates using a Multidrop Combi (Thermo Fisher Scientific, Waltham, MA) dispenser. After the assay plates were incubated at a 37C and 5% CO2 for 4 h, 23 nL of compounds dissolved in DMSO, positive controls or DMSO only was transferred to the assay plate by a Pintool station (Kalypsys, San Diego, CA), followed by addition of 1 uL of 1alpha, 25-Dihydroxy Vitamin D3 (3 nM, final concentration in the wells) using a Bioraptr Flying Reagent Dispenser (FRD) workstation (Beckman Coulter, Indianapolis, IN). The plates were incubated at 37C and 5% CO2 for 16 h, and then 1 uL of LiveBLAzerTM B/G FRET substrate was added using a Bioraptr FRD. The plates were incubated at room temperature for 2 h and fluorescence intensity was measured by an Envision plate reader (PerkinElmer, Shelton, CT).
# % is scaled to controls: 0 for no effect and ±100 for the full control effect.
# Sequence of Vitamin D3 receptor (Homo sapiens) (P11473 whole entry, looked up): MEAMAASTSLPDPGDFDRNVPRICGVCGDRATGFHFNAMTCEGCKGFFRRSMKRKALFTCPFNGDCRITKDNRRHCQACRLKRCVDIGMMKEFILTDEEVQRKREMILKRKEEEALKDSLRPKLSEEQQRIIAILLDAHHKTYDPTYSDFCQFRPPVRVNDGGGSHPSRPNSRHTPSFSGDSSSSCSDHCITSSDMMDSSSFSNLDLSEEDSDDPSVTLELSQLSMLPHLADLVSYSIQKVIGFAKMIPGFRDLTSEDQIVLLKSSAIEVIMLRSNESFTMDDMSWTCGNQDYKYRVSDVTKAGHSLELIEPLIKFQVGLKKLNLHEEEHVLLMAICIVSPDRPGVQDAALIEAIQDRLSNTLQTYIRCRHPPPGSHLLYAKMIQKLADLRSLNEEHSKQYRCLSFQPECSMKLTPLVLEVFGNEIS
SMILES,outcome,"activity change, negative = inhibition"
NS(=O)(=O)c1cc2c(cc1Cl)CN(C1CCCCC1)C2=O,inactive,
Cc1cccc(C)c1NC(=O)c1ccccc1C(=O)O,inactive,
COCCOC(=O)C1=C(C)NC(C)=C(C(=O)OC(C)C)C1c1cccc([N+](=O)[O-])c1 (stereo not given),inactive,
C=C(C)C(=O)OCc1ccccc1,inactive,
CCCCCCOc1ccccc1C(N)=O,inactive,
CC(CN)CC(C)(C)CCN (stereo not given),inactive,
O=S(=O)(O)c1ccc2cc(O)c(S(=O)(=O)O)cc2c1,inactive,
CC1(C)S[C@@H]2[C@H](N=CN3CCCCCC3)C(=O)N2[C@H]1C(=O)O,inactive,
C=COCCOCCOCCOC=C,inactive,
O=S(=O)(O)CCN1CCN(CCO)CC1,inactive,
CC(C)CC(=O)O,inactive,
CCCC/C=C/C=C\C=O,inactive,
O=C1CCCC(=O)O1,inactive,
C[Si](C)(C)C,inactive,
C=C(C)C(=O)OCCN(CC)CC,inactive,
O=C(OCC(O)CO)c1ccccc1Nc1ccnc2c(C(F)(F)F)cccc12 (stereo not given),inactive,
O=C(O)C(=O)Cc1ccccc1,inactive,
CC(C)=O,inactive,
CCCCCCCCCCl,inactive,
CN=C(NC#N)Nc1ccc(C2=NNC(=O)CC2C)cc1 (stereo not given),inactive,

SMILES,outcome,"activity change, negative = inhibition"
COC(=O)[C@@H]1[C@H]2C[C@H]3c4[nH]c5ccccc5c4CCN3C[C@@H]2CC[C@@H]1O,inactive,
O=C(Nc1ccc(Cl)c(Cl)c1)C1CC1,inactive,
CCNC(=O)C1CC(C)CCC1C(C)C (stereo not given),inactive,
COC(=O)C1CC(=O)C(C(=O)OC)CC1=O (stereo not given),,0.852% [at 6.95 µM]
Nc1ccc([N+](=O)[O-])c(N)c1,inactive,
O=C(O)Cc1ccc(Cl)cc1Cl,inactive,
O=C(c1ccc(O)cc1)c1ccc(O)c(O)c1O,inactive,
Cc1cccc2nccnc12,inactive,
CCCOC(=O)C(C)O (stereo not given),inactive,
CCCCCCN,inactive,
CNS(=O)(=O)CCc1ccc2[nH]cc(C3CCN(C)CC3)c2c1,inactive,
COCCOCCOCCOCCOCCO,inactive,
Nc1ncnc(Nc2ccccc2)n1,inactive,
O=C1c2cccc3c2[C@H](CCC3)CN1[C@@H]1CN2CCC1CC2,inactive,
COc1ccc(C2CNC(=O)C2)cc1OC1CCCC1 (stereo not given),inactive,
N[C@@H](CCC(=O)Nc1ccc([N+](=O)[O-])cc1)C(=O)O,inactive,
O=C(CCN1CCN(CCO)CC1)N1c2ccccc2Sc2ccc(C(F)(F)F)cc21,inactive,
COc1nccnc1NS(=O)(=O)c1ccc(N)cc1,inactive,
O=C(CS(=O)Cc1ccco1)NC/C=C\COc1cc(CN2CCCCC2)ccn1 (stereo not given),inactive,
COc1ccc2c(c1)C(=O)N(CCc1ccc(S(=O)(=O)NC(=O)NC3CCCCC3)cc1)C(=O)C2(C)C,inactive,
